Screens (PubChem BioAssay)
MCF10A rerep – A quantitative high throughput screen for small molecules that induce DNA re-replication in MCF 10a normal breast cells; actives 2.9% (n = 350,000); MCF 10A DNA re-replication, Hoechst nuclear intensity, 48 h; AID 624296, 2012; Potency, µM (series often up to 46.1 µM), without a hit: top-dose activity, positive = re-replication, most hits filed as activators; further: potency means the concentration at half of the fitted maximal effect; % of control where 0% means no effect; nearly all actives have a fitted effect of over 50% in size
TDP1 cell noCPT – qHTS for Inhibitors of human tyrosyl-DNA phosphodiesterase 1 (TDP1): qHTS in cells in absence of CPT; DT40 Tdp1-/- hTDP1 cells, no CPT, ATP luminescence, 48 h; Potency, µM (titrated, usually from 46.2 µM), for the others: at the top dose activity change, negative = growth inhibition, usual class: inhibitors; actives 15% (n = 420,000); AID 686978, 2013; further: potency means the concentration at half of the fitted maximal effect; on the % scale 0 is the no-effect control and ±100 the full control effect; nearly all actives have a fitted effect of over 55% in size
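Growth of hTDP1-complemented DT40 Tdp1-knockout cells is measured by ATP luminescence after at least 48 hr compound exposure at 37 °C, with DMSO substituting for the 20 nM CPT used in the parallel screen.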
TDP1 cell CPT – qHTS for Inhibitors of human tyrosyl-DNA phosphodiesterase 1 (TDP1): qHTS in cells in presence of CPT; chicken DT40 Tdp1-/-;hTDP1 cells + 20 nM CPT, ATP luminescence, 48 h; actives 12% (n = 420,000); Potency, µM (titrated, usually from 46.2 µM), for inactives: top-dose activity change, negative = growth inhibition, most hits filed as inhibitors; further: potency means the concentration at half of the fitted maximal effect; on the % scale 0 is the no-effect control and ±100 the full control effect; nearly all actives have a fitted effect of over 55% in size
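Chicken DT40 Tdp1-/- cells complemented with human TDP1, 400 cells/well, exposed to compounds plus 20 nM camptothecin for at least 48 h at 37 C; viability read as ATP content by CellTiter-Glo luminescence.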
SW480 rerep – A quantitative high throughput screen for small molecules that induce DNA re-replication in SW480 colon adenocarcinoma cells; SW480 DNA re-replication, Hoechst DNA content imaging, 48 h; Potency, µM (highest dose often 46.1 µM), without a hit: at the highest dose re-replication activation, hits mostly activators; actives 1.8% (n = 340,000); further: potency means the concentration at half of the fitted maximal effect; % of control where 0% means no effect; nearly all actives have a fitted effect of over 55% in size
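Compounds, transferred as 23 nL by pin tool, were incubated with cells for 48 hr; DNA content per nucleus was then quantified by Hoechst staining and fluorescence plate imaging.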
Chronic BCR inh – qHTS Assay to Find Inhibitors of Chronic Active B-Cell Receptor Signaling; ABC-DLBCL IkBa-CBG/CBR reporter, luminescence ratio, 4 h; Potency, µM (highest dose often 46.1 µM), for the others: top-dose activity change, negative = inhibition, usual class: inhibitors; actives 0.05% (n = 340,000); AID 493014, 2011; active means well fitted inhibition curve with a large enough effect in the signal ratio, with a control signal flat, not every such curve was filed as active; inconclusive means small, poorly fitted or top-dose-only effect, or effect the other way, or a change in a side signal; the % refers to the signal ratio;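 further: potency means the concentration at half of the fitted maximal effect; plate controls were basal doxycycline-induced cells for no effect and cells given 10 µM MG132 for full effect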
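Compounds up to 46 uM were incubated four hours with TMD8 cells whose green CBG68 luciferase is fused to IkappaBalpha; red CBR luminescence normalised the signal, and concentration-effect curves were fitted to fusion, red and ratio data.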
IL-1B inflam inh – qHTS for Inhibitors of Inflammasome Signaling: IL-1-beta AlphaLISA Primary Screen; activity change, % at 57.5 µM; AID 743279, 2014; THP-1 LPS/ATP IL-1B secretion, AlphaLISA, 16 h; stronger effect = lower value; actives 4.7% (n = 360,000); in the data active means activity change below about -50%; inconclusive means mostly about -30% to -49%; further: on the % scale 0 is the no-effect control and ±100 the full control effect
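Secreted IL-1B measured by AlphaLISA bead assay after 16 h compound exposure of THP-1 cells; compounds (final up to 57.5 uM) added 1 h before LPS (250 ng/mL) and ATP (1.25 mM) stimulation; lower signal means less secretion.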
The depositor's hits bear a star; ? = inconclusive; . = no result shown; [ ] = another dose, or the depositor's remark. Shown are actives, neighbours in structure and some others; about 19% of the full set was active somewhere. Unless noted, the call rests on the fitted dose curve; in most records, active means well fitted curve in the direction sought with a large enough effect; inconclusive means small, poorly fitted or top-dose-only effect, or another doubt; inactive means no such curve, though single readings can be large; an effect the other way counts as inactive or inconclusive.

SMILES	MCF10A rerep	TDP1 cell noCPT	TDP1 cell CPT	SW480 rerep	Chronic BCR inh	IL-1B inflam inh
CCNC(=O)C1(C)CCCN(Cc2cccc(Oc3ccccc3)c2)C1 (configuration not stated)	.	20.6µM*	18.4µM*	.	.	6.3
CS(=O)(=O)c1ccc(C(=O)OCC(=O)NCC2CCCO2)cc1[N+](=O)[O-] (configuration not stated)	.	7.94µM*	10µM*	.	.	.
O=C(NCc1nc2ccccc2[nH]1)C1=C[C@H](c2ccc(C(F)(F)F)cc2)C[C@H](OCCCCO)O1	24.9%	?	?	2.2%	.	-20.3
COc1ccccc1-c1nnc(Nc2nc3c(OC)cccc3s2)o1	?	0.731µM*	0.92µM*	2.31µM*	?	80.6
Cc1ccc2nc(SC(Cc3cc(Cl)ccc3Cl)C(=O)O)[nH]c2c1 (configuration not stated)	.	?	?	.	20.6%	.
CCOc1ccc(OCC)c(NS(=O)(=O)c2cc(-c3cc(C)no3)ccc2C)c1	.	-12.3%	-22.2%	.	.	.
Cc1ccc2occ(/C=N/NC(=O)c3ccncc3)c(=O)c2c1	2.9%	-13.7%	0.5%	?	-4.7%	-23.2
CN(C)c1ncc2nc(CCc3ccccc3)c(=O)n(CCc3ccccc3)c2n1	.	6.4%	-5.4%	.	.	.
COc1ccc(-c2c(C)c3ccc(O)c(CN4CCCC(C)C4)c3oc2=O)cc1OC (configuration not stated)	.	-22.8%	-16.7%	.	.	.
CCOc1ccccc1CNC(=O)CCC(=O)N1Cc2ccccc2Oc2ncccc21	-0.8%	?	0.0%	?	-2.2%	0.5
Cc1ccccc1-c1nc(SCC(=O)NCc2ccco2)c2c(=O)n(C)c(=O)n(C)c2n1	.	6.6%	-23.5%	.	.	.
COc1ccc(-n2ccn(Cc3ccc(C)cc3)c(=O)c2=O)cc1OC	.	-0.2%	-5.6%	.	.	.
COc1ccc(Nc2ncc3c(n2)CCN(Cc2cccc(F)c2F)C3)c(OC)c1	.	20.6µM*	25.9µM*	.	.	.
O=C(CSc1ncccn1)NCC1Cc2cccc(-c3ncccn3)c2O1 (configuration not stated)	.	8.2%	7.0%[9.04 µM]	.	.	.
Cc1ccc(S(=O)(=O)N2CCN(S(=O)(=O)c3ccccc3Br)C2=O)cc1	?	?	?	10.6%	0.4%	-16.1
CCc1c(C)nc2nncn2c1NCc1ccc(Cl)cc1	.	4.61µM*	8.2µM*	.	.	.
CC1(C(=O)NS(=O)(=O)c2ccc(F)cc2F)CCN1C(=O)c1ccccc1CCc1ccccc1 (configuration not stated)	.	?	?	.	.	22.9
C[C@@H]1CN([C@H](C)CO)S(=O)(=O)c2ccc(Br)cc2O[C@@H]1CN(C)C(=O)Nc1ccc(C(F)(F)F)cc1	.	?	20.6µM*	.	.	-70.2*
COc1ccc(-c2noc(CC(=O)Nc3ccc(F)cc3F)n2)cc1	.	-11.5%	-13.9%	.	.	.
Cc1nnsc1S(=O)c1ccc(Cl)c(Cl)c1 (configuration not stated)	?	14.6µM*	10.3µM*	?	-11.4%	-62.0*
CN1/C(=C\C(=O)C(F)F)C(C)(C)c2ccccc21	-11.8%	-28.3%	-7.5%	1.1%	1.1%	19.9
CC(C)c1onc(C(=O)N2CCN(c3ccccc3)CC2)c1[N+](=O)[O-]	-6.6%	6.5%	-2.2%	?	3.0%	-6.6
CCCCCCSc1ccc([C@@H]2[C@H]3C(=O)N(CC)C(=O)[C@H]3[C@]3(C(=O)OC)CCCCN23)cc1OC	19.0%	?	20.6µM*	-1.3%	14.7%	-6.1
Cc1ccc(-c2nnc(N3CCN(CCO)CC3)c3ccccc23)cc1	13.2%	?	-12.9%	-0.9%	-17.1%	?
Cn1c(SCCN2CCOCC2)nc2sc3c(c2c1=O)CCCC3	22.1%	-25.4%	3.8%	-3.5%	1.9%	-12.4
SMILES	MCF10A rerep	TDP1 cell noCPT	TDP1 cell CPT	SW480 rerep	Chronic BCR inh	IL-1B inflam inh
O=C1C=CC(=O)N1c1ccc2ccccc2c1	?	5.17µM*	4.11µM*	?	.	-18.0
N[C@@H](C(=O)N[C@@H]1C(=O)N2C(C(=O)O)=C(CSc3cn[nH]n3)CS[C@H]12)c1ccc(O)cc1	.	4.4%	8.9%	.	.	.
COc1ccc(S(=O)(=O)N2CCN(CCCOc3ccc(F)cc3)CC2)cc1OC	?	20.6µM*	?	6.5%	2.0%	-14.5
COc1cc(-c2cc(C(=O)OCC(=O)NC3CC3)c3ccccc3n2)cc(OC)c1OC	-21.5%	18.4µM*	?	-8.9%	-4.7%	-0.5
O=c1c(Cc2ccc(Cl)cc2Cl)c(O)ccn1CC(F)(F)F	-4.3%	4.5%	-8.4%	-18.6%	-9.1%	0.0
CC(C)[C@H]1COCCS(=O)(=O)N1Cc1ccccc1F	-1.0%	?	-29.4%	-20.2%	.	0.0
O=C(COC(=O)C12CC3CC(CC(O)(C3)C1)C2)Nc1ccc(Cl)c(S(=O)(=O)N2CCOCC2)c1	7.9%	?	29.1µM*	-8.1%	-2.3%	-18.7
C[C@H](NC(=O)c1nc[nH]c1C(=O)N[C@@H](CCCCNC(=O)OC(C)(C)C)C(=O)OC(C)(C)C)c1ccccc1	22.6%	23.1µM*	?	?	-12.3%	-52.3*
CCOC(=O)c1c(NC(=O)CSc2nc3nc(C)cc(C)n3n2)sc(CC)c1C	14.5%	?	11.6µM*	-2.5%	3.6%	27.8
OCc1ccc(O)c2ncccc12	?	5.17µM*	5.17µM*	16.4µM*	-6.5%	80.4
CC(=O)Nc1cccc(-c2csc(C(C)(NC(C)=O)c3ccccc3)n2)c1 (configuration not stated)	.	?	25.9µM*	.	.	26.9
CCc1cc[n+](C(C(=S)Nc2cccc(C)c2)=C([O-])c2ccc(C)c([N+](=O)[O-])c2)cc1	1.4%	.	16.4µM*	-3.1%	.	-17.6
Cc1cc(NC(=O)CSCC(=O)N2CCN(c3ccccc3)CC2)no1	-3.7%	-19.5%	10.9%	3.1%	-1.2%	16.2
Cc1cc(C)cc(Oc2nc3ccccn3c(=O)c2/C=C(\C#N)C(=O)NC2CCS(=O)(=O)C2)c1 (configuration not stated)	-7.1%	9.2µM*	?	9.8%	?	11.6
CCc1ccc(-n2c(C)cc(/C=N/NC(=O)OC)c2C)cc1	5.3%	25.9µM*	?	?	-2.9%	-0.1
COc1cccc(/C=N/Nc2nn3cnnc3c3ccccc23)c1	?	20.6µM*	13µM*	-5.2%	?	-3.1
